PDI turbidity: inhibitors of human PDI, primary screen, biochemical, turbidity, single point, plate reader; PDI insulin aggregation turbidity, A650, 90 min; AID 588391, 2011; Protein disulfide-isomerase (Homo sapiens), P07237; inhibition, % at 10 µM; 350,000 compounds, 0.052% hits;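 active means mean inhibition across replicates of 30% or more, whatever share of single replicates reach that level; inconclusive means mean inhibition below 30% while every single replicate reaches 30%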
ERAP1 HTS inh: human ERAP1 aminopeptidase inhibitors, primary screen, biochemical, single point, plate reader | AID 652197, 2013 | inhibition, % at 10.7 µM | recombinant ERAP1, Leu-AMC fluorescence, 60 min | 340,000 compounds, 0.15% hits | Endoplasmic reticulum aminopeptidase 1 (Homo sapiens), Q9NZ08;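 active means mean replicate inhibition of at least 30%, or all replicates individually reaching that 30% level; inactive means mean below 30% and not every replicate reaching it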;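 further: 0% = neutral control wells and 100% = L-leucinethiol positive control wells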
ERp5 block: inhibitors of ERp5-driven insulin aggregation, primary screen, biochemical, turbidity, absorbance 650 nm, single point; 90 min; 350,000 compounds, 0.05% hits; Protein disulfide-isomerase A6 (Homo sapiens), Q15084; inhibition, % at 9.99 µM;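 active means mean replicate inhibition above about 25%, with every replicate also reaching it, limit read from the data, passing the limit was not always enough; inconclusive means only one of those two criteria met; inactive means neither criterion met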
MLL AF4-AF9 inh: inhibitors of AF4 peptide binding to AF9, primary screen, biochemical, AlphaScreen, biotin-AF4 peptide, FLAG-AF9, single point; Protein AF-9 (Homo sapiens), P42568; 350,000 compounds, 0.47% hits; inhibition, % at 10 µM; AID 651704, 2012;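 active means every replicate reaching a set inhibition limit, whatever the replicate mean, cut at about 25% in these data; inconclusive means mean inhibition reaches that limit but some replicates miss it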;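 further: 0% = plate neutral control median and 100% = total signal loss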
Target sequence (P42568 whole entry, looked up): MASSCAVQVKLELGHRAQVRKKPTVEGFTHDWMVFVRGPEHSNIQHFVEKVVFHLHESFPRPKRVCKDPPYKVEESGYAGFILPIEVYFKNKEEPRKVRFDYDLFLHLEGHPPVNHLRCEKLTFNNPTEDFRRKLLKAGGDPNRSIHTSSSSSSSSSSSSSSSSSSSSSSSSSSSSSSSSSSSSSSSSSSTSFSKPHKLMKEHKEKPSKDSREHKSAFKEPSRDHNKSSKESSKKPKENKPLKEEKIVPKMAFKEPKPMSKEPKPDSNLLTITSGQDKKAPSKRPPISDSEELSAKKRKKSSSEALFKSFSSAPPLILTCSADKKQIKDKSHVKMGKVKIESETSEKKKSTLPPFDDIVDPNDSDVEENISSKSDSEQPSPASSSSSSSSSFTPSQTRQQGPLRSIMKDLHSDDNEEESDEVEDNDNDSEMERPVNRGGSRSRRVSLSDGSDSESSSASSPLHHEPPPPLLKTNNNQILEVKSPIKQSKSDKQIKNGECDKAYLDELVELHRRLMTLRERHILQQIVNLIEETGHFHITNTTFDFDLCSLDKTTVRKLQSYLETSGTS
DENV2 CPE: inhibitors of DENV2 cytopathic effect, primary screen, cell-based, plate reader, single concentration; DENV2-infected cells, cytopathic effect rescue; CPE inhibition, % at 9.99 µM; 350,000 compounds, 1.7% hits; in the data active means CPE inhibition above about 20%, passing the limit was not always enough; inconclusive means no clear call, values can overlap the other calls; tested in BHK-21 cells;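 further: 0% = median of neutral control wells and 100% = median of positive control wells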
Active calls of the source: *; ? = inconclusive; / = not tested or not shown; ! = a repeat was not active. A selection: hits, their analogues and other compounds. The true share with any hit is near 1.8%.

SMILES	PDI turbidity	ERAP1 HTS inh	ERp5 block	MLL AF4-AF9 inh	DENV2 CPE
CO[C@H]1CN(C)C(=O)c2cc(NC(=O)CC(F)(F)F)ccc2OC[C@H](C)N(C(=O)C2CCOCC2)C[C@@H]1C	/	-2	6	-2	27*
CN(CC(=O)Nc1cccc(F)c1)C(=O)c1ccccc1CCc1ccccc1	3	-1	-3	4	69*
CCOC(=O)[C@@H]1[C@H]2COc3ccc(Br)cc3[C@@H]2N2C(=O)N(c3cccc(Cl)c3)C(=O)[C@@]12C	1	/	0	-1	68*
CCCC(=O)Nc1ccc2c(c1)C(=O)N(C)C[C@H](OC)[C@@H](C)CN(C(=O)C1CCCC1)[C@H](C)CO2	/	2	4	2	35*
C[C@@H]1CCCCO[C@@H](CN(C)CC2CC2)[C@H](C)CN([C@H](C)CO)C(=O)c2cc(NC(=O)Nc3ccc4c(c3)OCO4)ccc2O1	/	0	-1	?	?
O=C(NC1CCCC1)[C@H]1[C@H](CO)[C@H]2Cn3c(ccc(-c4cccnc4)c3=O)[C@@H]1N2CC1CC1	/	0	14	-2	4
C[C@H](CO)N1C[C@H](C)[C@@H](CN(C)C(=O)Nc2ccc(F)cc2)Oc2ncc(C3=CCCC3)cc2C1=O	/	-1	1	0	27*
C=CC[C@H](CC(=O)N[C@H](CO)Cc1ccccc1)C(=O)N[C@H](COC(=O)[C@@H](CC=C)Cc1ccc(F)cc1)Cc1c[nH]c2ccccc12	1	/	/	/	/
CC(C)Cn1c(N)c(C(=O)COC(=O)c2cc(-c3ccccc3)nc3ccccc23)c(=O)n(C)c1=O	-3	-1	3	-5	30*
CCC(=O)N1C[C@H](C)[C@H](OC)CN(C)C(=O)c2ccc(NC(=O)COC)cc2OC[C@H]1C	/	0	-4	-2	3
C[C@H]1CCCCO[C@@H](CN(C)CC2CCCCC2)[C@@H](C)CN([C@@H](C)CO)C(=O)c2cc(NC(=O)Nc3ccc4c(c3)OCO4)ccc2O1	/	-4	-16	-15	-1
C[C@H](CO)N1C[C@H](C)[C@H](CN(C)Cc2ccc(C(=O)O)cc2)Oc2ccc(NC(=O)Cc3cn(C)c4ccccc34)cc2C1=O	/	1	0	1	70*
COc1ccc(O)c(/C=N/NC(=O)CCC(=O)Nc2ccc(C)cc2)c1	-17	0	0	-4	1
C[C@H]1CN([C@@H](C)CO)C(=O)c2cccc(NC(=O)c3nc4ccccc4s3)c2O[C@@H]1CN(C)S(=O)(=O)c1cn(C)cn1	/	4	3	-3	-7
C[C@H]1CN([C@@H](C)CO)C(=O)c2cc(C#CCN(C)C)cnc2O[C@H]1CN(C)C(=O)c1cccc(F)c1	/	-2	3	-5	34*
C[C@@H]1CN([C@@H](C)CO)C(=O)c2cc(NC(=O)c3ccncc3)ccc2O[C@H]1CN(C)C(=O)NC1CCCCC1	/	0	-1	-3	35*
CCN(CC)CCCN=C1N[C@@H](c2cccc(C(F)(F)F)c2)C(C(=O)OC)=C(C)N1CC	-7	61*	4	0	-1
CC(C)(C)OC(=O)[C@H](Cc1ccccc1)NC(=O)c1nc[nH]c1C(=O)NCC(=O)OCc1ccccc1	-1	5	2	1	-7
O=S(=O)(c1ccccc1)N1CC[C@H]2[C@H](CO)Nc3ccc(C#Cc4cccc(F)c4)cc3[C@H]21	/	-4	/	4	30*
CCCN1[C@@H]2c3ccc(-c4cccnc4)c(=O)n3C[C@H]1[C@H](CO)[C@H]2C(=O)NCCc1cn(C)cn1	/	55*	6	1	-4
CCC(=O)N1CC2(CN(Cc3ccc(F)cc3)C2)c2c(n(C)c3cc(OC)ccc23)[C@H]1CO	/	1	-1	5	20
CCCC#Cc1cnc2c(c1)C(=O)N([C@H](C)CO)C[C@@H](C)[C@@H](CN(C)C(=O)C1CCC1)O2	/	-1	0	-3	-8
C[C@H](CO)N1C[C@H](C)[C@@H](CN(C)S(=O)(=O)c2ccc(F)cc2)Oc2cc(C3=CCCCC3)ccc2S1(=O)=O	/	1	0	-1	10
CN(C)c1ccc(/C=N/NC(=O)CNC(=O)c2ccncc2)cc1	-12	0	4	-3	4
COc1ccc(CNC(=O)C[C@H]2C(=O)N(Cc3ccccc3)C[C@@H]2Cc2ccccc2)cc1	-4	0	13	-1	30*
CC(O)(c1ccc(F)c(F)c1)c1nc(/C=C/c2ccc(C(F)(F)F)cc2)cs1 (configuration not stated)	9	-3	-11	1	?

Screening data deposited in PubChem BioAssay by Broad Institute.
